# Assay outcomes as filed in PubChem BioAssay.
# Shown are actives, neighbours in structure and some others; about 2.3% of the full set was active somewhere.
# Nrf2 ARE act – Nrf2 pathway activation; AREc32 ARE-luciferase reporter (MCF7-derived line), luminescence, 24 h; Potency, µM (top dose mostly 46.1 µM), inactives show top-dose activation, actives largely listed as activators; 410,000 compounds, 0.31% hits; note: % of control where 0% means no effect; nearly all actives have a fitted effect of over 65% in size
#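 Steps: seed AREc32_Fluc cells (1000/well, 5% FBS OPTI-MEM); incubate overnight at 37 deg C; add 23 nL compound; incubate 24 hr; add Steady-Glo; hold 30 min RT; read luminescence.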
# A549 tox – counter-screen for Nrf2 inhibitors: cytotoxicity in A549 cells. AID 504648. A549 ARE-Fluc cells, CellTiter-Fluor viability, 18-24 h. 390,000 compounds, 0.16% hits. Potency, µM (highest dose often 46 µM), inactives show top-dose activity change, negative = cytotoxicity, most hits filed as inhibitors; note: % is set by controls: 0 for no effect and ±100 for the full control effect
#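 A549 ARE_Fluc cells in 5% FBS OPTI-MEM were exposed to compounds in concentration-response for 18-24 h at 37 deg C. Viability was read by CellTiter-Fluor fluorescence (Ex 405/Em 525) after 30 min, before the luciferase read.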
# Rango-impB inh – inhibitors of Rango-importin beta complex formation. Q14974. Rango CFP/YFP FRET sensor + importin beta, 45 min. Potency, µM (highest dose often 92.2 µM), for inactives: at the highest dose inhibition of complex formation. 340,000 compounds, 0.031% hits. AID 540263; calls by dose curve;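 note: 0% = DMSO wells and 100% = buffer wells lacking importin beta; nearly all actives have a fitted effect of over 15% in size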
# Target sequence (Q14974 whole entry, looked up): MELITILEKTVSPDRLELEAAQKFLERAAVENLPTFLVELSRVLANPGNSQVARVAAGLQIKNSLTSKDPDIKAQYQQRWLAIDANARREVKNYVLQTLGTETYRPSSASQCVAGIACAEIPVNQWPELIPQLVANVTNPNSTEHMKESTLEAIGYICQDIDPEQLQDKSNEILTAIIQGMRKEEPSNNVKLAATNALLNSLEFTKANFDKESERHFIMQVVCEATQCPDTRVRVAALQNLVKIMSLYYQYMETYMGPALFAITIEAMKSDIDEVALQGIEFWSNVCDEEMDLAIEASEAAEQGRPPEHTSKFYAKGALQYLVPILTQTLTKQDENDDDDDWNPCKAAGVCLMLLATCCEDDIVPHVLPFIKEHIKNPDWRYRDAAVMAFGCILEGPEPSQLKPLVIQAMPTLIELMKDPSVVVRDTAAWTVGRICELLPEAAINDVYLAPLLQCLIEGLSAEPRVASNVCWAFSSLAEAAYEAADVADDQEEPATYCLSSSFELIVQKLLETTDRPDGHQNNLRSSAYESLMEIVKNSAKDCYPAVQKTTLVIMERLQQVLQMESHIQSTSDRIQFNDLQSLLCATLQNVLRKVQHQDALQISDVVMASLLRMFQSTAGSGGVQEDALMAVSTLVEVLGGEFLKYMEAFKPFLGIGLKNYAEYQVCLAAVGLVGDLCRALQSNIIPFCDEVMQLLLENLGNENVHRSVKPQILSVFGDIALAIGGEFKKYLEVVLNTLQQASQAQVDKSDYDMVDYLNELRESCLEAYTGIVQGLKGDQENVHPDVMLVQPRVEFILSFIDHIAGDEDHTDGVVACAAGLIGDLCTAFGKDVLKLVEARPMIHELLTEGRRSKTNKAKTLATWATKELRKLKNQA
#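 FRET biosensor (snurportin 1 IBB flanked by EYFP and cerulean), 50 nM, with compound 5 min, then 0.125 microM importin beta in PBS, 1 mM DTT, 0.02% Tween-20, 0.1% BSA. CFP/YFP ratio read after 45 min at room temperature; pre-read flags interference.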
# Rango dissoc inh – inhibition of RanGTP-driven Rango-importin beta dissociation; O95149+P62826; Biochemical FRET Rango-importin beta, RanGTP-induced dissociation; Potency, µM (top dose mostly 46.1 µM), without a hit: at the top dose activity change, negative = inhibition; 340,000 compounds, 0.071% hits; calls by dose curve; note: % of control where 0% means no effect; nearly all actives have a fitted effect of over 45% in size
#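 Compounds preincubate 5 min with complex of recombinant Rango and importin beta in PBS with 1 mM DTT. Ran (0.6 uM) loaded with 2 mM GTP plus 0.2 uM RCC1 starts dissociation; FRET is recorded 45 min later.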
# Nrf2 block – Nrf2 pathway inhibition; AID 504444; A549 ARE-Fluc reporter, luciferase luminescence, 18-24 h; Potency, µM (highest dose often 46 µM), inactives show top-dose activity change, negative = inhibition, hits mostly inhibitors; 360,000 compounds, 2.1% hits; note: % is set by controls: 0 for no effect and ±100 for the full control effect; nearly all actives have a fitted effect of over 60% in size
#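 Cells were seeded and rested 2 h, then exposed to compounds for 18-24 h. CellTiter-Fluor was read first as a viability measure. BugLite was added 15 min before the final luminescent read of ARE-luciferase activity in A549 cells.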
# * = called active by the depositor; ? = inconclusive; . = not tested or not shown; ! = not active in a repeat; [ ] = remark or other dose. Unless noted, calls come from the whole dose curve; as a rule, active = well fitted curve in the direction sought with a large enough effect; inconclusive = small, poorly fitted or top-dose-only effect, or another doubt; inactive = no such curve, though single readings can be large; an effect the other way counts as inactive or inconclusive. Potency is the fitted concentration of half-maximal effect.
SMILES,Nrf2 ARE act,A549 tox,Rango-impB inh,Rango dissoc inh,Nrf2 block
COc1ccc2c(Sc3ccc(C)cc3)c(C(=O)NC(C)C)[nH]c2c1,-0.1%,-2.3%,.,.,23.1µM*
CC(=O)Oc1c(I)cc(I)cc1C(=O)Nc1ccc(Cl)cc1,0.0%,?,6.3%,0.9%,23.1µM*
CN1CCC2(CC1)C1CN(C)CC=C1C(C#N)=C(N)C2(C#N)C#N (centres undefined),-0.7%,16.4µM*!,?,?,-4.9%
CCOC(=O)N1CCC(NS(=O)(=O)c2cc(C(=O)OC)n(C)c2)CC1,-0.4%,-5.0%,0.0%,-10.0%,-8.9%
COC(=O)c1ccccc1NC(=O)C1=CC(c2cccs2)=NS(=O)(=O)N1C,4.9%,-10.3%,?,-16.4%,?
O=C(NC1CC1)c1cc(-c2ccco2)nc2ccccc12,12.6µM*,0.9%,-1.6%,-17.6%,-8.1%
CS(=O)(=O)Nc1ccc(-c2cc(/C=C3\SC(N)=NC3=O)c[nH]c2=O)cc1,-1.1%,-4.8%,0.4%,-7.0%,-2.8%
CCN(Cc1nc2ccccc2c(=O)[nH]1)C(=O)c1ccc(C)c(NC(=O)c2ccco2)c1,1.6%,-9.6%,?,3.0%,16.4µM*
Cc1ccc(NS(=O)(=O)c2cc(NC(=O)c3ccc4c(c3)NC(=O)CS4)ccc2C)c(C)c1,3.3%,?,0.2%,13.0%,18.4µM*
Cc1ccc2[nH]c(=O)c(C(c3nnnn3Cc3ccccc3)N3CCc4ccccc43)cc2c1 (centres undefined),0.9%,?,?,?,?
Cn1c(=O)c2c(nc(NCCCO)n2C/C=C/c2ccccc2)n(C)c1=O,3.4%,-2.8%,5.7%,-0.4%,.
Cc1cc2cc(CCNC(=O)CCc3ccccc3)c(=O)[nH]c2cc1C,-0.8%,2.9%,1.4%,0.3%,-4.3%
COc1ccc(Cl)cc1NS(=O)(=O)c1cccc2cccnc12,12.6µM*,-3.8%,-1.1%,7.1%,?
Cc1occc1C(=O)Nc1nnc(-c2cccs2)s1,11.2µM*,-3.4%,-1.5%,-4.1%,?
Cc1cccc(NC(=O)c2ccc(-c3nc(CSc4ccccc4)c(C)o3)cc2)c1C,-1.0%,0.4%,.,.,13µM*
COc1ccc(/C(C)=N/NC(=S)NCCc2ccccc2)c(O)c1,18.5%,-0.2%,-2.8%,-4.7%,5.6%
COc1ccc(C2CC(=O)c3cc(-c4nc(-c5cccc(Cl)c5)cs4)c(=O)[nH]c3C2)cc1OC (centres undefined),-0.3%,1.8%,.,.,12.6%
Cc1ccc(NS(=O)(=O)c2ccc(C(=O)N3CCCCCCC3)cc2)cc1,-0.1%,-6.6%,-1.5%,-4.2%,20.6µM*
COc1ccc(C(=O)CCS(=O)(=O)c2ccc(C)cc2)cc1,?,0.8%,0.8%,-8.3%,6.4%
CC(=O)COC(=O)C1CCN(S(=O)(=O)c2cc([N+](=O)[O-])ccc2Cl)CC1,14.1µM*,2.9%,0.1%,1.2%,3.7%
O=C(CSC1=Nc2ccccc2C2=NC(CCC(=O)NC3CCCCC3)C(=O)N12)Nc1cccc(C(F)(F)F)c1 (centres undefined),0.9%,?,.,.,11.6µM*
Cc1ccc2c(c1)-c1c(c(C(=O)NCCc3ccccc3)nn1C)CS2,-1.3%,11.8%,.,.,.
Cc1ccc(OCCN2CCN(C(=O)CCC(=O)Nc3nnc(C)s3)CC2)cc1,-0.1%,0.6%,-1.3%,3.4%,-0.8%
COc1ccc(-c2cn3cc(C)ccc3n2)cc1OC,-0.9%,1.7%,-0.9%,-17.9%,?
COc1ccc(OC)c(NC(=O)Cn2cc(C(=O)c3ccco3)c3ccccc32)c1,-0.2%,0.0%,-5.9%,-21.3%,14.6µM*
SMILES,Nrf2 ARE act,A549 tox,Rango-impB inh,Rango dissoc inh,Nrf2 block
c1nc(NCC2CCCO2)c2ccc(-c3ccc4c(c3)OCO4)cc2n1 (centres undefined),.,0.2%,.,.,?
O=S(=O)(c1ccc(Br)s1)N1CCN(c2ccnc3cc(Cl)ccc23)CC1,0.8%,-5.6%,-1.3%,-5.1%,20.6µM*
O=C(NCCC1=CCCCC1)c1ccc(Cl)c(S(=O)(=O)N2CCCCC2)c1,-0.3%,2.8%,-2.6%,0.3%,14.6µM*
Cc1c(C(=O)NCc2ccco2)oc2ccc(Br)cc12,?,0.0%,-2.7%,-1.9%,?
CCc1ccc(Nc2nc3ccccc3nc2NS(=O)(=O)c2ccccc2)cc1,0.4%,-17.3%,.,.,23.1µM*
COc1cc(/C=N\NC(=O)c2cccnc2)ccc1OC(=O)c1ccccc1Cl,3.2%,-4.5%,3.7%,-13.9%,14.6µM*
Cc1ccc(NC(=O)C2CCN(S(=O)(=O)c3c(C)noc3/C=C/c3ccco3)CC2)nc1,19.4%,-1.4%,-1.3%,-14.6%,16.4µM*
CC(C)(C)c1nnc(NC(=O)C2CCN(C(=O)c3ccccc3)CC2)s1,.,-1.5%,.,.,-29.5%
COc1ccccc1N1C(=O)S/C(=C\c2cc(C)n(C)c2C)C1=O,0.4%,-19.1%,?,18.4µM*,6.0%
O=C(C1CCN(S(=O)(=O)c2ccc(Br)s2)CC1)N1CCN(c2cccc(Cl)c2)CC1,-0.5%,-5.6%,.,.,?
O=C1NC(=S)N/C1=C/c1ccc2c(c1)OCO2,-1.0%,?,0.6%,12.1%,13µM*
Cc1onc(-c2ccccc2)c1C(=O)Nc1ccncc1,-0.1%,2.7%,-0.4%,7.4%,7.7%
COCCCNC(=S)NNC(=O)C1CC1c1ccc(C(C)(C)C)cc1 (centres undefined),-0.9%,-2.1%,2.4%,8.0%,20.6µM*
CCOC(=O)COc1ccc2ccccc2c1/C=C/[N+](=O)[O-],?,?,2.0%,-1.3%,?
CCCCN(Cc1ccccc1)C(=O)CN(C)S(=O)(=O)c1ccc2c(c1)c(=O)n(C)c(=O)n2C,6.8%,-8.4%,.,.,8.2%
CCOC(=O)CSc1nc2sc3c(c2c(=O)n1Cc1ccccc1)CCC(C(C)(C)C)C3 (centres undefined),-0.8%,0.3%,.,.,8.0%
Cc1ccc(S(=O)(=O)N(C)C)cc1NC(=O)CCc1ccccc1,-0.6%,0.6%,0.1%,-5.8%,6.4%
Cc1ccc(NC(=O)c2c(C)oc3ccc(O)c(CN4CCCCCC4)c23)cc1,11.5%,-3.3%,.,.,4.7%
CC(=O)c1cccc(OCc2cc(C(=O)NCc3nc(C)c(C)s3)no2)c1,-0.4%,-1.8%,-1.4%,12.8%,?
O=C(c1ccc(Cl)c(S(=O)(=O)N2CCOCC2)c1)N1CCN(c2ccccc2)CC1,3.0%,6.3%,4.3%,4.8%,-5.3%
Cc1csc(NC(=O)CCc2c(C)nc3cc(-c4ccc(Cl)cc4)nn3c2C)n1,-2.4%,0.0%,-1.5%,-8.2%,1.46µM*
CCc1nc(N2CCN(C(=O)c3ccco3)CC2)c2oc3ccccc3c2n1,-0.5%,-0.8%[1.84 µM],3.5%,10.6%,?
COc1ccc(N2CCN(c3nc4ccccn4c(=O)c3/C=C(\C#N)S(=O)(=O)c3ccccc3)CC2)cc1,0.2%,-3.8%,-2.7%,-16.6%,-4.8%
